The entries come from a sample that favours hits as a whole.
Artemis inh: Artemis (human) endonuclease inhibition. Q96SD1. AID 686954. recombinant Artemis, quenched FAM hairpin cleavage fluorescence. inhibition, % at 10 µM. 0.78% of 30,000 active;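 active = at 10 µM dose, at least 30% inhibition, measured as corrected fluorescence normalized to stimulator and neutral control wells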
Target sequence (Q96SD1 whole entry, looked up): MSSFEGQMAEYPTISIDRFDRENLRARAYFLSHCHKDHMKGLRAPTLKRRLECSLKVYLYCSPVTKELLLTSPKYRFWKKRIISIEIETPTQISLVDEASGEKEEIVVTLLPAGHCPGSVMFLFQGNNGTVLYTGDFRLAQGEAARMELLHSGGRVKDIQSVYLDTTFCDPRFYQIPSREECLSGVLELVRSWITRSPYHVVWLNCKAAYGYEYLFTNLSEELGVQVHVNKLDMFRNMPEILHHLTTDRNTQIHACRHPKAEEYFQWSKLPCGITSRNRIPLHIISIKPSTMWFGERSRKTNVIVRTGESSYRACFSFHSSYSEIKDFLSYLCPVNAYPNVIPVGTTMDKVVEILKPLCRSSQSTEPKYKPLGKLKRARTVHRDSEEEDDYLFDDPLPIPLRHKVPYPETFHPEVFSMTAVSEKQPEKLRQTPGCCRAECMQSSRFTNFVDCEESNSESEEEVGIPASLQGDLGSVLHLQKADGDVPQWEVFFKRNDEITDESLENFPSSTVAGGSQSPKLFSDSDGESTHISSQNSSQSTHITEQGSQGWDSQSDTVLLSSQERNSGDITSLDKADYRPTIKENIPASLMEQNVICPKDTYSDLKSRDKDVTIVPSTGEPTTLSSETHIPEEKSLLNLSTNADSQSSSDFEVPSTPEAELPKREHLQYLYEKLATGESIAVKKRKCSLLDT
Numbers without * were called inactive.

Results for CC(C)COC(=O)Nc1nnc(SCCOc2ccccc2)s1 ?
Artemis inh: 3

Results for Cc1ccc(NCN2C(=O)c3ccccc3C2=O)c(C)c1 ?
Artemis inh: -9

Results for Cc1cc(NC(=O)COC(=O)CCCOc2ccc(Cl)cc2C)no1 ?
Artemis inh: 0

How did O=C1c2ccccc2C(=O)N1OCc1cccc(Cl)c1 do in these assays?
Artemis inh: 55*

How did Cc1sc(NC(=O)C2CCCCC2C(=O)O)c(C(N)=O)c1-c1ccccc1 (stereo not given) do in these assays?
Artemis inh: 2

How did CCn1c(=O)c(C(=O)Nn2c(C)nc3ccccc3c2=O)c(O)c2ccccc21 do in these assays?
Artemis inh: 12

What do the screens show for `CCOC(=O)C1=C(O)CSC1=Nc1ccccc1`?
Artemis inh: -2

What do the screens show for `Cn1cc(C(=O)c2ccc(Cl)cc2)cc1-c1nc2ccccc2n1C`?
Artemis inh: 11

Results for COc1ccc(NC(=O)C2CC(=O)n3cnnc3S2)cc1 (stereo not given) ?
Artemis inh: -2

Results for CC(=O)c1sc2nc(-c3cccs3)cc(C(F)(F)F)c2c1N ?
Artemis inh: -6

Results for CCCC(=O)Nc1ccc(N2CCCCC2)cc1 ?
Artemis inh: -6

How did COc1ccc(S(=O)(=O)Nc2ccc3c(c2)OCCO3)cc1Cl do in these assays?
Artemis inh: -2

Results for O=C(Cn1cnc2c(cnn2-c2ccc(F)cc2)c1=O)OCc1ccccc1 ?
Artemis inh: -1

How did COc1cc(Nc2nnc(C)s2)c(Cl)cc1Cl do in these assays?
Artemis inh: -3

Results for O=C(Cc1ccccc1)NC(Nc1cccc2ccccc12)C(Cl)(Cl)Cl (stereo not given) ?
Artemis inh: -1

What do the screens show for `CCOC(=O)c1c(NC(=O)CSc2nncs2)sc(C)c1C`?
Artemis inh: -5

Results for Cc1csc(Nc2ccccc2C(F)(F)F)n1 ?
Artemis inh: -3

Results for CC(C)Cn1cnc2c(c(-c3ccccc3)c(-c3ccccc3)n2Cc2ccco2)c1=N ?
Artemis inh: 23

What do the screens show for `Cn1c(CCNC(=O)c2ccc(Cl)cc2)n[nH]c1=S`?
Artemis inh: 13

Results for Cc1noc(C)c1Cn1nc(C(=O)O)c2ccccc2c1=O ?
Artemis inh: 2

What do the screens show for `CC(C)NC(=O)/C(=C/c1ccco1)c1ccccc1`?
Artemis inh: -7

How did C=CCn1c(N)c(C(=O)OCCC)c2nc3ccccc3nc21 do in these assays?
Artemis inh: 40*

What do the screens show for `Brc1ccc(-c2nc(N/N=C/c3cccnc3)c3ccccc3n2)cc1`?
Artemis inh: 13

What do the screens show for `Nc1ccc2oc(=O)c3ccccc3c2c1`?
Artemis inh: 3

What do the screens show for `COc1ccc(CC(=O)NC2=NCCS2)cc1`?
Artemis inh: 5

How did COc1ccc(N(CC(=O)Nc2ccc(S(=O)(=O)N3CCOCC3)cc2)S(=O)(=O)c2ccccc2)cc1 do in these assays?
Artemis inh: -2

How did COc1cc(C2C(C(C)=O)=C(O)C(=O)N2CCc2ccc(OC)c(OC)c2)ccc1O (stereo not given) do in these assays?
Artemis inh: 1

Results for CC(C(=O)O)N1C(=O)/C(=C/C=C/c2ccco2)SC1=S (stereo not given) ?
Artemis inh: 40*

Results for Cc1ccc(C(=O)N/C(=C\c2ccc(-c3cc(Cl)ccc3Cl)o2)C(=O)NCc2cccnc2)cc1 ?
Artemis inh: 34*

How did O=C(Nc1ccc2nc(-c3ccco3)c(-c3ccco3)nc2c1)NC1CC1 do in these assays?
Artemis inh: 50*

What do the screens show for `COc1cc(/C=N/NC(=O)c2cnn3c(C)cc(-c4ccccc4)nc23)ccc1O`?
Artemis inh: 10

What do the screens show for `O=C1CC(c2ccccc2)n2nc(NC(=O)C3CCCO3)nc2N1` (stereo not given)?
Artemis inh: -8

Results for O=C(COC(=O)c1c[nH]c(=O)[nH]c1=O)NCc1ccccc1 ?
Artemis inh: 0

What do the screens show for `CCOC(=O)c1ccc(NC2=CC(=O)C(=O)c3ccccc32)cc1`?
Artemis inh: 66*

What do the screens show for `O=C(Nc1nc2n(n1)C(c1ccccc1)C=C(c1ccccc1)N2)c1ccco1` (stereo not given)?
Artemis inh: 11

How did O=C(COC(=O)CNS(=O)(=O)c1ccccc1)Nc1ccc(Cl)cn1 do in these assays?
Artemis inh: -7

How did COc1ccc(NS(=O)(=O)c2cc(OC)ccc2NC(=O)c2cc(C)oc2C)cc1 do in these assays?
Artemis inh: -6

How did CCOC(=O)c1c(NC(=O)C(C)NCc2ccco2)sc2c1CCC(C)C2 (stereo not given) do in these assays?
Artemis inh: 5

Results for O=C(CSc1ncnc2c1nnn2-c1ccc(F)cc1)NCC1CCCO1 (stereo not given) ?
Artemis inh: 0

Results for C/C(CC(=O)Nc1ccc(N(C)C)cc1)=N\NC(=O)c1ccccn1 ?
Artemis inh: 33*

How did COc1ccc(-c2nnc(SCC(=O)Nc3sc4c(c3C#N)CCC4)n2CC2CCCO2)cc1 (stereo not given) do in these assays?
Artemis inh: 42*

How did Cc1ccc(-c2cc(C(=O)n3cnc4ccccc43)c3ccccc3n2)cc1C do in these assays?
Artemis inh: 6

Results for COCCn1ccc(O)c(Cc2ccccc2)c1=O ?
Artemis inh: -3

How did O=C(Oc1ccc([N+](=O)[O-])cc1)c1cc(-c2ccccc2)nc2ccccc12 do in these assays?
Artemis inh: -1

What do the screens show for `CCN1CCc2c(sc(NC(=S)NC(=O)c3ccccc3)c2C#N)C1`?
Artemis inh: 1

What do the screens show for `O=C(Nc1nc2ccccc2s1)C1CC(=O)N(c2ccc(Cl)cc2)C1` (stereo not given)?
Artemis inh: 5

Results for N#Cc1c(N2CCCCC2)nc(N)c2c(N)nc3c(c12)CC(c1ccccc1)O3 (stereo not given) ?
Artemis inh: 13

What do the screens show for `CCOc1ccccc1N1CN(CC)CNC1=S`?
Artemis inh: 55*

What do the screens show for `Cc1cc(N2C(=O)C(O)=C(C(=O)c3ccco3)C2c2ccc(O)cc2)no1` (stereo not given)?
Artemis inh: -2

What do the screens show for `CC(=O)N1c2ccccc2C(=O)C1N1CCCCC1` (stereo not given)?
Artemis inh: -1

How did Nc1nc(CSCCO)nc(Nc2ccccc2)n1 do in these assays?
Artemis inh: -3

How did CC(=O)NCCOc1c(C)cc(S(N)(=O)=O)cc1C do in these assays?
Artemis inh: -4

How did Cc1cc(C)n(-c2nc(NC(C)(C)C)nc(NC(C)(C)C)n2)n1 do in these assays?
Artemis inh: -4

What do the screens show for `Brc1ccc2nc3c(n2c1)CCCC3`?
Artemis inh: 2

Results for CCNc1ccc(Br)cc(C(=O)/C=C/c2ccc3c(c2)OCO3)c1=O ?
Artemis inh: 34*

How did COc1ccc(Nc2nc(N3CCCC3)c3ccccc3n2)cc1 do in these assays?
Artemis inh: 33*

How did Cc1c(-c2nc(N)nc(Nc3ccccc3)n2)oc2ccccc12 do in these assays?
Artemis inh: 52*

What do the screens show for `CCOCc1nc(N)[nH]c(=O)c1Cc1ccc(OC(C)C)cc1`?
Artemis inh: 4

How did Cc1ccc(SCC(=O)NCCSC(C)(C)C)cc1 do in these assays?
Artemis inh: -2

What do the screens show for `Cc1ccc(C(=O)N2CCN(c3ccc([N+](=O)[O-])c(NCc4ccco4)c3)CC2)cc1`?
Artemis inh: 31*

Screening results (PubChem)
